# Data as given in PubChem BioAssay (NCATS).
# Inconclusive results are not listed. A call without a number means that no potency is given here. Values without a mark were called inactive. Activity calls are given as the source filed them. The call rests on the fitted dose curve; in most records, active means well fitted inhibition curve with a large enough effect; inconclusive means small, poorly fitted or top-dose-only effect; inactive means flat fitted curve, though single readings scatter.
# Molecular target: Aldehyde dehydrogenase, mitochondrial (Homo sapiens) (UniProt P05091)
# Experiment: qHTS for Inhibitors of the Aldehyde Dehydrogenase Family (ALDH2) Primary screen (AID 2061308); further: nearly all actives have a fitted effect of over 55% in size
# Settings: ALDH2 enzyme inhibition qHTS, 1536-well; series mostly up to 56 µM
Compound,Potency,"activity change, negative = inhibition"
CCCC1=CC2=C(CO1)C(=O)C(C)(OC(=O)c1c(C)cc(OC)cc1O)C(O)C2 (stereo not given),inactive,
CCCCCOC(=O)Nc1nc(=O)n(C2O[C@H](C)[C@@H](O)[C@H]2O)cc1F (stereo not given in full),inactive,
C=CC(C)(O)CC/C=C(\C)C(=O)O[C@@H]1[C@@H](O)[C@H](OC(C)(C=C)CC/C=C(\C)C(=O)O[C@@H]2O[C@H](CO)[C@@H](O)[C@H](O)[C@H]2O)O[C@H](CO)[C@H]1OC(=O)/C(C)=C/CCC(C)(O)C=C (stereo not given in full),inactive,
COC(C(=O)N1Cc2[nH]nc(NC(=O)c3ccc(N4CCN(C)CC4)cc3)c2C1)c1ccccc1 (stereo not given),inactive,
O=C(O)Cc1cn([C@@H]2O[C@H](CO)[C@@H](O)[C@H](O)[C@H]2O[C@@H]2O[C@H](CO)[C@@H](O)[C@H](O)[C@H]2O)c2ccccc12,inactive,
CC1(CCC(=O)O)C(=O)C=CC23CC4CC(OC4(C)C2O)C13 (stereo not given),inactive,
CCC(C)C(=O)OC12C(OC(C)=O)C(C)C3(O)C(C=C(CO)CC4(O)C(=O)C(C)=CC43)C1C2(C)C (stereo not given),inactive,
N#CC1C(=O)N=C(c2cc(Cl)ccc2O)C=C1c1cc(OCc2ccccc2)cc(OCc2ccccc2)c1 (stereo not given),inactive,
Cc1cn2c(N)c(Cl)cc(C(=O)NCC3CCN(CC(C)C)CC3)c2n1,inactive,
COC(=O)[C@]1(C)CCC[C@@]2(C)[C@@H]3CC[C@@H]4C[C@@]3(CC[C@@H]21)C[C@H]4C(=O)O,inactive,
CC1CCC2(C)CCC3(C)C(=CCC4C5(C)CCC(O)C(C)(C(=O)O)C5CCC43C)C2C1C (stereo not given),inactive,
O=S(=O)(O)c1ccc(Nc2ncnc3c2ncn3[C@@H]2O[C@H](CO)[C@@H](O)[C@H]2O)cc1,inactive,
CC(=O)OC1C(O)C2C(C)C3=CC(=O)OC3(O)CC2C2(C)CCCC(C)(CO)C12 (stereo not given),inactive,
C=C(C(=O)O)[C@@H]1CC[C@@]2(C)CC[C@@H](O)C(=C)C2C1 (stereo not given in full),inactive,
CC(=O)C12OC(C)(C)OC1CC1C3CCC4=CC(=O)C=CC4(C)C3(F)C(O)CC12C (stereo not given),inactive,
C=CC(C)(O)CC/C=C(/C)C(=O)OC1C(OC2OCC(OC3OC(CO)C(O)C(O)C3O)C(OC3OCC(O)C(OC4OC(C)C(O)C(O)C4O)C3O)C2O)COC(OC(=O)C23CCC(C)(C)CC2C2=CCC4C5(C)CCC(OC6OC(CO)C(OC7OC(CO)C(O)C(OC8OCC(O)C(O)C8O)C7O)C(O)C6O)C(C)(C)C5CCC4(C)C2(C)CC3O)C1O (stereo not given),,0.572% [at 11.2 µM]
COC(=O)C[C@H]1C(C)(C)[C@H](OC(=O)c2ccccc2)C2CC3=C4CC(=O)O[C@@H](c5ccoc5)[C@]4(C)CCC3[C@@]1(C)C2=O (stereo not given in full),inactive,
O=C(CCCCc1ccc2ccccc2c1)C(F)(F)F,inactive,
N#Cc1ccc(Nc2nc(-c3ccc(O)cc3O)cs2)cc1C(F)(F)F,inactive,
COC(=O)C1=COC(OC2OC(CO)C(O)C(O)C2O)C2C(C)C(OC(=O)/C=C/c3ccc(O)cc3)C(O)C12 (stereo not given),inactive,

Compound,Potency,"activity change, negative = inhibition"
Cc1ccc(S(=O)(=O)n2ccc(-c3c(-c4ccc(Cl)cc4)noc3C)n2)cc1,inactive,
COc1cc(C2Oc3c(O)cc(CCCO)cc3C2CO)ccc1O[C@H]1O[C@H](C)[C@@H](O)[C@H](O)[C@@H]1O (stereo not given in full),inactive,
C/C=C(/C)C(=O)O[C@@H]1C[C@@H](OC(=O)/C(C)=C\C)[C@@]2(C)C3C(=O)C=C(C)C2C3C1(C)C,inactive,
CN1c2ccccc2C(=O)N2CCC3c4ccccc4NC3C21 (stereo not given),inactive,
C/C=C/C=C/C=C/C(=O)O[C@@H]1[C@@H](OC)C2=C(C(=O)N(C(C)C(=O)O)C2)[C@@]2(C)CCCC(C)(C)[C@H]12 (stereo not given in full),inactive,
Cc1cnc(NC(=O)Nc2cc(Br)c(C)cc2OCC2CNCCO2)cn1 (stereo not given),inactive,
CC1=CC23[C@H](C=C(C(=O)O)[C@@H]2COC(=O)[C@]3(O)CO)[C@@H]1C (stereo not given in full),inactive,
N#CCc1ccc(O)cc1O[C@@H]1O[C@H](CO)[C@@H](O)[C@H](O)[C@H]1O,inactive,
Nc1ncnc2c1nc(Cl)n2C1OC2COP(=O)(O)OC2C1O (stereo not given),inactive,
OC[C@H]1O[C@@H](O[C@H]2[C@H](OCc3ccccc3)O[C@H](CO[C@@H]3OC[C@@H](O)[C@H](O)[C@H]3O)[C@@H](O)[C@@H]2O)[C@H](O)[C@@H](O)[C@@H]1O,inactive,
CN(CC1(C)CCCO1)S(=O)(=O)c1ccc(Cl)c(S(N)(=O)=O)c1 (stereo not given),inactive,
CC(=O)O[C@H]1C[C@H](OC(C)=O)[C@]2(C)[C@H](CC[C@@]34O[C@@H]3C3=C(C)C(=O)O[C@@H]3C[C@H]42)C1(C)C,inactive,
C[C@@H]1C(=O)O[C@H](C)[C@H]1CC(=O)[C@](C)(O)[C@H]1CC[C@@]2(O)C3=CC(=O)[C@@H]4C[C@@H](O)[C@@H](O)C[C@]4(C)C3CC[C@]12C (stereo not given in full),inactive,
COCC1OC(OC(C)(C)C2CCC3(C)C=C(C4CCC5C4(C)CC(O)C4OC(C(C)(C)OC6OC(CO)C(O)C(O)C6NC(C)=O)CCC45C)CCC3O2)C(NC(C)=O)C(O)C1O (stereo not given),inactive,
C[C@H](CCC(=O)O)[C@H]1CC[C@H]2[C@@H]3C[C@H](O)[C@@H]4C[C@H](O)CC[C@]4(C)[C@H]3CC[C@]12C,inactive,
C=CC1(C)CC2=CCC3C(C)(C(=O)O)CCCC3(C)C2CC1OC(C)=O (stereo not given),inactive,
CCC(CC)(NC(=O)C(C)C)C(=O)N[C@@H](CCCN=C(N)N)C(=O)NC1(C(=O)NC(c2ccc(F)cc2)c2ccc(F)cc2)CCCC1,inactive,
O=C(c1ccc(OC(F)F)c(C#Cc2ccccn2)c1)N1Cc2cccnc2C1,inactive,
Cc1cccc(Nc2cc(Cl)nc(SCC(=O)O)n2)c1C,inactive,
CC(C)/C=C1/NC(=O)C(C(C)C)n2c1nc1c(O)cccc1c2=O (stereo not given),inactive,
